The whole screen tested about 5,500 compounds, of which about 2,000 (36%) were called active. About 18% were inconclusive and are not listed. The list shows a part of the results. A number with no mark means an inactive call. No stated cut-off is given here; in the data, active means normalized growth mostly below about 0.91 (no sharp cut-off); inconclusive means no clear call, values can overlap the other calls; inactive means mostly above about 0.92.
Test: chemical genetic growth profiling, strain panel (AID 1159580);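 further: tested at 20 µM; growth read once vehicle control cultures reached saturation at 30 °C; 1 = growth at the plate median or of vehicle wells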
Conditions: S. cerevisiae deletion strains, growth OD
[1] = locus YHR030C, strain SLT2, stronger effect = lower value
[2] = locus YHR079C, strain IRE1, stronger effect = lower value
[3] = locus YJL095W, strain BCK1, stronger effect = lower value
[4] = locus YJR066W, strain TOR1, stronger effect = lower value
[5] = locus YLR113W, strain HOG1, stronger effect = lower value
[6] = locus YNL183C, strain NPR1, stronger effect = lower value
[7] = locus YOR231W, strain MKK1, stronger effect = lower value
[8] = locus YPL256C, strain CLN2, stronger effect = lower value

## OC1(C(F)(F)F)CC(C23CC4CC(CC(C4)C2)C3)=NN1 (centres undefined)
Locus YAR019C, strain CDC15, stronger effect = lower value
  normalized growth: 0.867 (active)
Locus YBL105C, strain PKC1, stronger effect = lower value
  normalized growth: 0.905
Locus YBR135W, strain CKS1, stronger effect = lower value
  normalized growth: 0.898
Locus YBR136W, strain MEC1, stronger effect = lower value
  normalized growth: 0.889 (active)
Locus YBR160W, strain CDC28, stronger effect = lower value
  normalized growth: 0.891 (active)
Locus YDL017W, strain CDC7, stronger effect = lower value
  normalized growth: 0.913
Locus YDL028C, strain MPS1, stronger effect = lower value
  normalized growth: 0.847 (active)
Locus YDL101C, strain DUN1, stronger effect = lower value
  normalized growth: 0.897 (active)
Locus YDL108W, strain KIN28, stronger effect = lower value
  normalized growth: 0.892 (active)
Locus YDL132W, strain cdc53, stronger effect = lower value
  normalized growth: 0.872 (active)
Locus YDL214C, strain PRR2, stronger effect = lower value
  normalized growth: 0.642 (active)
Locus YDR052C, strain DBF4, stronger effect = lower value
  normalized growth: 0.882 (active)
Locus YDR054C, strain cdc34, stronger effect = lower value
  normalized growth: 0.88
Locus YDR226W, strain ADK1, stronger effect = lower value
  normalized growth: 0.859 (active)
Locus YDR477W, strain SNF1, stronger effect = lower value
  normalized growth: 0.505 (active)
Locus YER123W, strain YCK3, stronger effect = lower value
  normalized growth: 0.435 (active)
Locus YER133W, strain GLC7, stronger effect = lower value
  normalized growth: 0.57 (active)
Locus YFL009W, strain cdc4, stronger effect = lower value
  normalized growth: 0.851 (active)
Locus YFL029C, strain CAK1, stronger effect = lower value
  normalized growth: 0.876 (active)
Locus YFR003C, strain YPI1, stronger effect = lower value
  normalized growth: 0.905
Locus YFR019W, strain FAB1, stronger effect = lower value
  normalized growth: 0.527 (active)
Locus YFR028C, strain CDC14, stronger effect = lower value
  normalized growth: 0.86 (active)
Locus YGR040W, strain KSS1, stronger effect = lower value
  normalized growth: 0.497 (active)
Locus YGR052W, strain FMP48, stronger effect = lower value
  normalized growth: 0.62
Locus YGR092W, strain DBF2, stronger effect = lower value
  normalized growth: 0.487
[1]
  normalized growth: 0.183 (active)
[2]
  normalized growth: 0.645
Locus YHR082C, strain KSP1, stronger effect = lower value
  normalized growth: 0.688
Locus YHR205W, strain SCH9, stronger effect = lower value
  normalized growth: 0.531 (active)
Locus YIL147C, strain SLN1, stronger effect = lower value
  normalized growth: 0.889 (active)
[3]
  normalized growth: 0.163 (active)
Locus YJL128C, strain PBS2, stronger effect = lower value
  normalized growth: 0.946
Locus YJL157C, strain FAR1, stronger effect = lower value
  normalized growth: 0.655 (active)
Locus YJR016C, strain ILV3, stronger effect = lower value
  normalized growth: 0.891 (active)
Locus YJR066W, strain TOR1 (second series), stronger effect = lower value
  normalized growth: 0.718
[4]
  normalized growth: 0.411 (active)
Locus YKL048C, strain ELM1, stronger effect = lower value
  normalized growth: 0.884
Locus YKL067W, strain YNK1, stronger effect = lower value
  normalized growth: 0.634 (active)
Locus YKL101W, strain HSL1, stronger effect = lower value
  normalized growth: 0.716 (active)
Locus YKL193C, strain SDS22, stronger effect = lower value
  normalized growth: 0.888 (active)
Locus YKL203C, strain TOR2, stronger effect = lower value
  normalized growth: 0.555 (active)
[5]
  normalized growth: 0.578 (active)
Locus YLR133W, strain CKI1, stronger effect = lower value
  normalized growth: 0.655 (active)
Locus YLR403W, strain SFP1, stronger effect = lower value
  normalized growth: 0.469 (active)
Locus YML070W, strain DAK1, stronger effect = lower value
  normalized growth: 0.643 (active)
Locus YMR001C, strain CDC5, stronger effect = lower value
  normalized growth: 0.881 (active)
Locus YMR205C, strain PFK2 (second series), stronger effect = lower value
  normalized growth: 0.735 (active)
Locus YMR277W, strain FCP1, stronger effect = lower value
  normalized growth: 0.863 (active)
Locus YNL006W, strain LST8, stronger effect = lower value
  normalized growth: 0.892 (active)
Locus YNL020C, strain ARK1, stronger effect = lower value
  normalized growth: 0.659 (active)
Locus YNL161W, strain CBK1, stronger effect = lower value
  normalized growth: 0.898 (active)
[6]
  normalized growth: 0.618
Locus YNL207W, strain RIO2, stronger effect = lower value
  normalized growth: 0.867 (active)
Locus YNL222W, strain SSU72, stronger effect = lower value
  normalized growth: 0.876 (active)
Locus YNL307C, strain MCK1 (second series), stronger effect = lower value
  normalized growth: 0.565 (active)
Locus YOL078W, strain AVO1, stronger effect = lower value
  normalized growth: 0.893
Locus YOL136C, strain PFK27, stronger effect = lower value
  normalized growth: 0.715
Locus YOR061W, strain CKA2, stronger effect = lower value
  normalized growth: 0.17 (active)
Locus YOR119C, strain RIO1, stronger effect = lower value
  normalized growth: 0.521 (active)
[7]
  normalized growth: 0.637
Locus YOR329C, strain SCD5, stronger effect = lower value
  normalized growth: 0.901 (active)
Locus YPL031C, strain PHO85, stronger effect = lower value
  normalized growth: 0.471 (active)
Locus YPL153C, strain RAD53, stronger effect = lower value
  normalized growth: 0.517 (active)
Locus YPL204W, strain HRR25, stronger effect = lower value
  normalized growth: 0.477 (active)
Locus YPL209C, strain IPL1, stronger effect = lower value
  normalized growth: 0.89 (active)
[8]
  normalized growth: 0.64 (active)
Locus YPR025C, strain CCL1, stronger effect = lower value
  normalized growth: 0.893 (active)
Locus YPR106W, strain ISR1, stronger effect = lower value
  normalized growth: 0.915
Locus YPR111W, strain DBF20, stronger effect = lower value
  normalized growth: 0.875
Strain NNK1, stronger effect = lower value
  normalized growth: 0.921
Strain TSCII, stronger effect = lower value
  normalized growth: 0.858 (active)

## CC(=O)OCC(=O)[C@@]1(O)[C@@H](C)CC2C3CCC4=CC(=O)C=C[C@]4(C)[C@@]3(F)[C@@H](O)C[C@@]21C (some centres undefined)
[1]
  normalized growth: 1.06
[2]
  normalized growth: 1.05
[3]
  normalized growth: 1.01
[4]
  normalized growth: 1
[5]
  normalized growth: 0.994
[6]
  normalized growth: 0.991
[7]
  normalized growth: 1.05
[8]
  normalized growth: 1.06

From PubChem BioAssay AID1159580 (chemical genetic matrix, 2015)
